# Source: PubChem (National Center for Advancing Translational Sciences (NCATS))
# This excerpt belongs to a sample that is enriched for hits.
# FBPA Giardia inh: Giardia lamblia aldolase inhibition | A8B2U2 | purified Giardia FBPA | Potency, µM (highest dose often 59.6 µM), for the others: at the top dose activity, negative = inhibition, hits mostly inhibitors | actives 0.71% (n = 290,000) | AID 2451; note: potency is the fitted concentration of half-maximal effect; % is set by controls: 0 for no effect and ±100 for the full control effect; nearly all actives have a fitted effect of over 55% in size
#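 Giardia FBPA (40 nM reagent) was preincubated 10 min at RT with compound (up to 57.5 uM final), then substrate plus GAPDH/TPI/NAD/arsenate coupling system with diaphorase/resazurin was added; resorufin fluorescence (525/598 nm) was read after 20 min.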
# CHX counter: affects cycloheximide protein synthesis inhibition readout, counter-screen; cell reporter, cycloheximide protein synthesis inhibition counterscreen; max response, %; actives 12% (n = 300,000); AID 2314; in the data active = max response mostly above about 13%, no sharp cut-off; inactive = mostly below about 14%; note: read at 38.3 µM for the half of the compounds with a filed dose; 0% is about no effect
# LmPK inhibitor: LmPK (Leishmania mexicana) enzyme inhibition; purified LmPK, Kinase-Glo ATP luminescence, 1 h; Potency, µM (doses to about 57.5 µM), without a hit: top-dose activity change, negative = inhibition, most hits filed as inhibitors; actives 0.37% (n = 290,000); Q27686; note: potency is the fitted concentration of half-maximal effect; % is set by controls: 0 for no effect and ±100 for the full control effect
# Target sequence (Q27686 whole entry, looked up): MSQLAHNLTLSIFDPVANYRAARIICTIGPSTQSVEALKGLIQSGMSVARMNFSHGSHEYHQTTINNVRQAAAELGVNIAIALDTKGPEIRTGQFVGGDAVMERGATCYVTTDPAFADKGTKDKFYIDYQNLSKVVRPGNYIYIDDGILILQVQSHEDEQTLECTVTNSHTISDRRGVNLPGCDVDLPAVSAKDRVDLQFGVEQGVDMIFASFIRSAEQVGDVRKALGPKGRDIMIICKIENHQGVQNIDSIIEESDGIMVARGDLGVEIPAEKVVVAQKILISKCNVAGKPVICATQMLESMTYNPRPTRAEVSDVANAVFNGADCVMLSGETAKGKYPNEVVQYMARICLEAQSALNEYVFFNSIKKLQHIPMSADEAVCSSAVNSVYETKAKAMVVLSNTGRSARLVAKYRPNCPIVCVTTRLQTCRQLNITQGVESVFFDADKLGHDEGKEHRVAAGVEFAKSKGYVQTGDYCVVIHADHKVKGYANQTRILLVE
#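 Screened at intermediate enzyme activity to detect both inhibitors and activators: LmPK at 0.1 nM, with a 0.5 nM enzyme column as activation reference. PEP 0.5 mM, ADP 0.1 mM; ATP detected by luminescence after 1 h.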
# RE007 growth inh: less growth of the S. pombe RE007 Vpr strain; S. pombe RE007 Vpr strain, BacTiter-Glo ATP luminescence, 24 h; Potency, µM (highest dose often 92.2 µM), for inactives: top-dose activity change, negative = less growth, actives largely listed as inhibitors; AID 651644; actives 0.21% (n = 360,000); active = well fitted falling curve with a large enough effect; inconclusive = small, poorly fitted or top-dose-only effect; inactive = no such curve, though single readings can be large or run the other way; note: potency is the fitted concentration of half-maximal effect; % is set by controls: 0 for no effect and ±100 for the full control effect; nearly all actives have a fitted effect of over 50% in size
#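 Fission yeast RE007 carrying one integrated HIV-1 vpr copy, seeded at OD 0.01 in PMG+AL medium with 23 nL pinned compound. Grown 24 h at 30 degrees; viability read by BacTiter-Glo luminescence after 5 min.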
# Shiga inhibitor: blocks Shiga toxin action in Vero cells; Vero cells, Shiga toxin protein synthesis inhibition reporter; inhibition, % at 38.7 µM; actives 9.2% (n = 290,000); AID 2315; in the data active = inhibition mostly above about 28%, no sharp cut-off; inactive = mostly below about 43%; note: 0% is about no effect
# Tb PYK inh: inhibitors of Trypanosoma brucei pyruvate kinase | Q57TT1 | TbPYK enzyme, Kinase-Glo Plus ATP luminescence, 45 min | Potency, µM (top dose mostly 76.8 µM), for the others: at the highest dose activity, negative = inhibition, actives largely listed as inhibitors | actives 0.12% (n = 410,000) | AID 624173; note: potency is the fitted concentration of half-maximal effect; % is set by controls: 0 for no effect and ±100 for the full control effect; nearly all actives have a fitted effect of over 50% in size
#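 Activity of T. brucei pyruvate kinase was followed by Kinase-Glo Plus luminescence after the enzyme reacted 45 min at room temperature with 130 uM ADP (final) and substrate. Test compounds were added before ADP at multiple concentrations.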
# Active calls of the source: *; ? = inconclusive; · = no result given; [ ] = dose if it differs, or a comment. Unless noted, calls come from the whole dose curve; as a rule, active = well fitted curve in the direction sought with a large enough effect; inconclusive = small, poorly fitted or top-dose-only effect, or another doubt; inactive = no such curve, though single readings can be large; an effect the other way counts as inactive or inconclusive.
SMILES,FBPA Giardia inh,CHX counter,LmPK inhibitor,RE007 growth inh,Shiga inhibitor,Tb PYK inh
O=C(N/N=C\c1ccc(COc2ccc([N+](=O)[O-])cc2)o1)c1ccc(Cl)cc1,5%,-1,6%,-23%,21,-4%
Cc1cccc(C)c1OCc1cc(C(=O)N2CCN(C3CCCC3)CC2)no1,-5%,35*,9%,-25%,64*,-8%
Clc1cccc(Cl)c1Cn1nnc(N2CCCC2)n1,4%,23*,4%,-3%,86*,-7%
O=C1CC(N2CCC(c3nc4ccccc4o3)CC2)C(=O)N1c1ccc(F)cc1 (configuration not stated),2%,-6,3%,?,-5,6%
CC1(C)OC(=O)C2=C(C[C@@H](CCOCc3ccccc3)O[C@@H]2c2ccc(F)cc2)O1,·,·,·,-9%,·,6%
COc1ccc(C2CC(=O)N3CN(Cc4ccco4)CSC3=C2C#N)cc1 (configuration not stated),?,3,-1%,-7%,31,?
CCOC(=O)[C@]12CCC=C1N(Cc1ccc(Cl)cc1Cl)C(=O)[C@H](CC(=O)NCCCOC)C2,·,·,·,3%,·,1%
c1ccc2oc(-c3[nH]ncc3CN3CCSCC3)cc2c1,0%,0,3%,-5%,-9,4%
COCCNc1nc2sc3c(c2c(=O)n1Cc1ccco1)CCCCC3,5%,28*,6%,-15%,30*,-2%
S=c1[nH]cc(-c2ccccc2)[nH]1,-10%,39*,-4%,13%,34*,-10%
Cc1ccc(C(=O)Nc2cccc3ccccc23)cc1,0%,29*,-1%,-16%,35*,-1%
CC1CCN(c2nc3ccc(C(=O)NCCCN4CCCCC4C)cc3s2)CC1 (configuration not stated),-4%,29*,-8%,-9%,34*,-4%
CCc1nnc(NC(=O)c2cc(S(=O)(=O)N(C)c3ccc(OC)cc3)ccc2Cl)s1,·,-4,-3%,-20%,-16,2%
O=C(N/N=C/c1cccs1)c1n[nH]c2c1CCC2,-1%,33*,25µM*,-1%,45*,-18%
O=C(c1ccccc1)c1ccc2cc(O)ccc2c1,-10%,35*,7%,?,72*,-14%
O=C1C=CC(=O)N1c1ccc(Nc2ccccc2)cc1,·,·,·,11µM*,·,?
CCOc1ccc(CCNC(=O)c2cc3cc4cc(OC)ccc4nc3s2)cc1OCC,·,·,·,·,·,7%
CCCCCCOc1ccc(C(=N)N(CCCC)CCCC)c2ccccc12,·,·,·,·,·,-6%
CCc1ccc(-c2cc(C(=O)N3N=C(C(F)F)CC3(O)C(F)F)c3ccccc3n2)cc1 (configuration not stated),2%,28*,5%,-29%,89*,-4%
COc1ccc(CC(=O)NCc2n[nH]c(=S)n2-c2ccccc2)cc1,-19%,-1,-11%,-3%,-15,?
O=C(Nc1cc(-c2nc3ccccc3s2)ccc1Cl)c1ccc2c(c1)OCO2,·,27*,-3%,14%,52*,0%
O=C1CC(N2CCC(c3nc4ccccc4[nH]3)CC2)C(=O)N1c1cccc(F)c1 (configuration not stated),6%,1,-2%,40µM*,-6,-1%
Cc1cc(N/N=C/c2ccc([N+](=O)[O-])o2)nc2ccccc12,-7%,15*,-4%,-22%,48*,-1%
CCN(Cc1cccc(F)c1)C(=O)c1ccc2ccccc2n1,-7%,40*,3%,4%,62,-4%
Cc1ccc2c(c1)C(O)(CC(=O)/C=C/C=C/c1ccccc1)C(=O)N2 (configuration not stated),0%,27*,7%,-28%,22,-10%
SMILES,FBPA Giardia inh,CHX counter,LmPK inhibitor,RE007 growth inh,Shiga inhibitor,Tb PYK inh
Cc1ccc(C(=O)NCc2ccc(F)cc2)cc1NC(=O)c1nsc2ccccc12,·,·,·,·,·,0%
Cc1cccc(C)c1OCc1cc(C(=O)N2CCN3CCCC3C2)no1 (configuration not stated),·,19*,-7%,0%,44*,3%
O=C(Oc1ccc(-c2nnco2)cc1)N1CCCCC1,0%,25*,1%,?,35*,1%
CC(C)Oc1ccc(S(=O)(=O)N2CCOCC2)cc1NC(=O)CSC(=S)N1CCCC1,·,·,·,-7%,·,-17%
COc1ccc(N=Nc2c(C)n[nH]c2C)cc1,15%,29*,-2%,-1%,119*,-2%
COc1ccc(-c2nc3ccccc3[nH]2)cc1,-17%,25*,13µM*,?,27,?
CS(=O)(=O)N(CC(=O)NCc1ccncc1)C1CCCCC1,-1%,8,3%,2%,-8,-2%
CCOc1ccc(C(=O)c2oc3ccccc3c2NC(=O)c2cc(=O)c3ccc(C)cc3o2)cc1,·,·,·,·,·,-14%
O=C(NCCc1ccccc1)c1ccc(Cl)nc1,3%,33*,6%,-18%,60*,-12%
N#Cc1ccccc1CCN1C(=O)c2ccccc2C1=O,-11%,41*,-1%,8%,·,-6%
Cc1cccc(NC(=O)CSc2nnc(-c3cc(C)[nH]n3)n2N)c1,·,3,7%,2%,14,-3%
O=C(Nc1ccc2ccccc2c1)N1CCN(c2ncccc2C(F)(F)F)CC1,?,1,-3%,-1%,-17,-12%
COC(=O)c1ccccc1NC(=O)COc1ccccc1,2%,4,2%,-10%,15,2%
NC(=O)c1c(NC(=O)C2CCCO2)sc2c1CCCC2 (configuration not stated),-11%,38*,0%,1%,56*,-5%
O=C(COC(=O)COc1ccccc1[N+](=O)[O-])Nc1cccc(Br)c1,-8%,15*,-1%,-1%,-6,1%
COc1cc(O)c(C(=O)O)c(-c2cc(O)c(O)cc2C)c1,16%,3,?,-3%,8,10µM*
CN1CCc2c(sc(/N=C/c3c[nH]c4ccccc34)c2C(N)=O)C1,?,12,0%,2%,16,-10%
Cc1ccc2cc3c(nc2c1)OCC3,0%,32*,-1%,0%,47*,5%
C=C(C)C1CCC(C)C(OC(C)=O)C1 (configuration not stated),6%,-7,·,·,-2,·
CSc1ccc(/C=C/c2nc3ccccc3n2S(=O)(=O)c2ccc(Br)cc2)cc1,·,·,·,·,·,-24%
Cc1nc(-c2cc(-c3nc(-c4ccc(C(F)(F)F)cc4)no3)no2)cs1,6%,9,5%,1%,11,2%
S=c1[nH]nc(CSCc2ccccc2Cl)n1-c1ccccc1,9%,-3,13µM*,6%[3.69 µM],1,·
O=C(NCC(O)c1nc2ccccc2[nH]1)c1cc2ccccc2[nH]1 (configuration not stated),·,·,·,-2%,·,-4%
CCOC(=O)c1ccc2c(c1)NCc1cccc(OC)c1O2,-8%,53*,2%,-11%,99*,1%
